Measurements taken from PubChem BioAssay AID651789 (National Center for Advancing Translational Sciences (NCATS), 2012).
Records with an inconclusive call do not appear. Entries that show only a call come without a potency. Active and inactive are the calls of the source. Calls follow the shape of the dose curve; as a rule, active = well fitted inhibition curve with a large enough effect; inconclusive = small, poorly fitted or top-dose-only effect; inactive = no such curve, though single readings can be large or run the other way.

Assay: Acumen qHTS Assay for Inhibitors of the mTORC1 Signaling Pathway in WT MEF Cells: Hit Validation; also: nearly all actives have a fitted effect of over 60% in size
Outline: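 Read-out is immunofluorescent phospho-rpS6 (Ser235/236) normalised to PI-stained cell number, reported as % active cells using a 7.5 nM rapamycin threshold. Cells: WT or Tsc2-/-, p53-/- MEFs, compound-exposed 24 h at 37C; PI count also tracks viability.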
Potency is read from the fitted curve at half-maximal effect.

Row | Structure (SMILES) | Potency
1 | Cn1nnnc1SCCCNCc1ccccc1OCc1ccc(Cl)cc1 | inactive
2 | Cc1ccc(C)c(S(=O)(=O)NCC(c2ccco2)S(=O)(=O)c2ccc(F)cc2)c1 (stereo not given) | inactive
3 | Cc1ccc(S(=O)(=O)c2nnn3c2nc(NC2CCCCC2)c2sccc23)cc1C | inactive
4 | CCOc1ccc(N(Cc2ccccc2)C(=O)c2nc(S(C)(=O)=O)ncc2Cl)cc1 | 2070 nM (active)
5 | CCCSc1ncc(Cl)c(C(=O)Nc2ccc(S(=O)(=O)N3CCCCC3C)cc2)n1 (stereo not given) | inactive
6 | c1ccc(N2CCN(c3ncnc4[nH]ncc34)CC2)cc1 | inactive
7 | CC1=C(C(=O)OC2CCCC2)C(c2ccccc2Cl)CC(=O)N1 (stereo not given) | inactive
8 | COc1ccc(Cl)cc1NC(=O)CCCS(=O)(=O)c1nc(-c2ccc(OC)c(OC)c2)cc(C(F)(F)F)n1 | 3690 nM (active)
9 | Cc1ccc(Nc2nnc(-c3ccc(C)c(S(=O)(=O)N4CCOCC4)c3)c3ccccc23)c(C)c1 | inactive
10 | COc1ccc(CC(=O)Nc2sc3c(c2C(=O)Nc2ccccc2)CCCCC3)cc1 | 13100 nM (active)
11 | Cc1ccc2nc(-c3cccc(NC(=O)c4cccc5ccccc45)c3)oc2c1 | inactive
12 | COc1ccc(Cn2c(C(=O)O)c(CNCc3ccccc3F)c3ccc(OC)cc32)cc1 | inactive
13 | COc1cc(OC)cc(C(=O)NCCc2csc(-c3cccc(C)c3)n2)c1 | inactive
14 | Cc1ccc(NC(=O)CSc2nc(-c3ccco3)cc(C(F)(F)F)n2)cc1C | inactive
15 | O=C(NCc1ccc(F)cc1)c1ccc2c(Cl)c3c(nc2c1)CCCC3 | inactive
16 | CCC(=O)C1=C(c2ccc(F)cc2)N(C(=O)CC)n2cnnc2S1 | inactive
17 | Cc1nn(C(C)C(=O)NC2CCCCC2)c(=O)c2c1sc1ccccc12 (stereo not given) | inactive
18 | CCNS(=O)(=O)c1cc(-c2nnc(Nc3cccc(C(F)(F)F)c3)c3ccccc23)ccc1C | inactive
19 | CC(C)S(=O)(=O)c1oc(-c2ccc(F)cc2)nc1S(=O)(=O)c1ccc(F)cc1 | 521 nM (active)
20 | Cc1ccc(-c2nnn(CC(=O)N(CC(=O)NCCC(C)C)c3ccc(F)cc3)n2)cc1 | inactive

Row | Structure (SMILES) | Potency
21 | O=C(CC1(O)C(=O)N(CCc2ccccc2)c2ccc(Br)cc21)c1ccccc1O (stereo not given) | inactive
22 | Cc1cccc(C(=O)Nc2c3c(nn2-c2ccc(Cl)cc2)CS(=O)(=O)C3)c1 | inactive
23 | COc1ccc(NC(=O)CSc2nc3ccccc3n2Cc2cccc(OC)c2)cc1 | inactive
24 | CCS(=O)(=O)c1ncc(Cl)c(C(=O)Nc2ccc(S(=O)(=O)N(C)c3ccccc3)cc2)n1 | 927 nM (active)
25 | COCc1oc2ccc(NS(=O)(=O)c3ccc(C)cc3)cc2c1C(=O)OC | 5850 nM (active)
26 | COc1ccc(-c2n[nH]c3c2C(c2ccc(O)cc2)N(c2ccc(Br)cc2)C3=O)cc1 (stereo not given) | inactive
27 | Cc1cccc(C2C=C(c3ccc(C)c(C)c3)Nc3nnnn32)c1 (stereo not given) | 1470 nM (active)
28 | CS(=O)c1ccc(-c2nc(-c3ccc(F)cc3)c(-c3ccncc3)[nH]2)cc1 (stereo not given) | inactive
29 | Cc1ccccc1CN1C(=O)C(O)(CC(=O)c2cccc(Br)c2)c2ccccc21 (stereo not given) | inactive
30 | COc1ccc(-c2nc(CCNC(=O)c3c(F)cccc3Cl)cs2)cc1 | inactive
31 | COC(=O)c1ccccc1NC(=O)Cn1c(=O)n(-c2ccc(C)cc2)c(=O)c2ccccc21 | inactive
32 | CC(C(=O)NCc1cccc(Br)c1)n1ncn2cccc2c1=O (stereo not given) | inactive
33 | CCCC1=Nc2cc(C(=O)NC3CCCC3)ccc2Sc2ccc(C)cc21 | 736 nM (active)
34 | COc1ccc(CNC(=O)C2CCN(c3nc4ccc(C)cc4[nH]3)CC2)cc1 | inactive
35 | O=C(NCc1ccccc1Cl)C(=O)NCC(c1cccs1)S(=O)(=O)c1cccs1 (stereo not given) | inactive
36 | CCCCS(=O)(=O)c1oc(-c2cccs2)nc1S(=O)(=O)c1ccccc1 | 1310 nM (active)
37 | COc1ccc(OC)c(Nc2c3c(nc4ccccc24)CCC3)c1 | 585 nM (active)
38 | CC(C)(C)c1ccc(-c2nc(S(=O)(=O)c3ccccc3)c(N3CCOCC3)o2)cc1 | inactive
39 | O=C(NCCc1nc2ccccc2n1Cc1ccc(Cl)cc1Cl)c1ccco1 | inactive
40 | CCCN1C(=O)C(Cc2nc3ccccc3c(=O)n2CC)c2cc(Br)ccc21 (stereo not given) | inactive
